# According to ChEMBL document CHEMBL1961873, “Compounds: GSK PKIS; Assays: Nanosyn kinase panel” (2012):
# Legend:
# [1] = biological target: Calcium/calmodulin-dependent protein kinase type II subunit alpha (Homo sapiens) (UniProt Q9UQM7); details: at 1 µM;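 further: reported value is a mean percent inhibition of CAMK2A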
# [2] = biological target: Calcium/calmodulin-dependent protein kinase type II subunit delta (Homo sapiens) (UniProt Q13557); details: at 0.1 µM
# [3] = biological target: Calcium/calmodulin-dependent protein kinase type II subunit delta (Homo sapiens) (UniProt Q13557); details: at 1 µM
# [4] = biological target: T1, Calcium/calmodulin-dependent protein kinase type IV (Homo sapiens) (UniProt Q16566); details: at 0.1 µM
# T1 sequence (whole entry): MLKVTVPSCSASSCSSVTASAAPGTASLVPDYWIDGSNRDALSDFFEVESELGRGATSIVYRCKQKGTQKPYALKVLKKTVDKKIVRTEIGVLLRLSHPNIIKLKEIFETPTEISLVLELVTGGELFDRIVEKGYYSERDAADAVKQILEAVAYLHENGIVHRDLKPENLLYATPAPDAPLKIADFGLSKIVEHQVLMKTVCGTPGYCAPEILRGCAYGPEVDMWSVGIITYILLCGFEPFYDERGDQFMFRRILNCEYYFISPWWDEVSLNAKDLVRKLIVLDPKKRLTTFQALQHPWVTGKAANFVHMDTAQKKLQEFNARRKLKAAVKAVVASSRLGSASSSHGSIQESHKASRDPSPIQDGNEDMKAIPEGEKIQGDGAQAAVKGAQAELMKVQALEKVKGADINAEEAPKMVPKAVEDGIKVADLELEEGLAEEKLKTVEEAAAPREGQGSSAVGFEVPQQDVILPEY
# [5] = biological target: T1, Calcium/calmodulin-dependent protein kinase type IV (Homo sapiens); details: at 1 µM
# [6] = biological target: T2, Serine/threonine-protein kinase Chk1 (Homo sapiens) (UniProt O14757); details: at 0.1 µM
# T2 sequence (whole entry): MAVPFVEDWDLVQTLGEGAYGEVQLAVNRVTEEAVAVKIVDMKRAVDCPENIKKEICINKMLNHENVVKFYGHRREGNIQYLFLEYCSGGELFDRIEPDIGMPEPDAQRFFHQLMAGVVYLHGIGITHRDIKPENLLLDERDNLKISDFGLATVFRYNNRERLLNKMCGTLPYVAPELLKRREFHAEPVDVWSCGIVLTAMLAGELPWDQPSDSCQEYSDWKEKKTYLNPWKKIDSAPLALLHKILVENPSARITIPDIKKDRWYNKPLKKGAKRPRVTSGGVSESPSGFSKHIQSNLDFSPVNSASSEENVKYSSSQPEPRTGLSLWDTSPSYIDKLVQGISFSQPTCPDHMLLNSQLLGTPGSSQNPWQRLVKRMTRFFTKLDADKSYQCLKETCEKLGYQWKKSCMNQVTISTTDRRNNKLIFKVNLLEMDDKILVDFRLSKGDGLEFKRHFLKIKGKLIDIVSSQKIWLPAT
# [7] = biological target: T2, Serine/threonine-protein kinase Chk1 (Homo sapiens); details: at 1 µM
# [8] = biological target: Serine/threonine-protein kinase Chk2 (Homo sapiens) (UniProt O96017); details: at 0.1 µM
# Sequence of Serine/threonine-protein kinase Chk2 (Homo sapiens) (O96017 whole entry): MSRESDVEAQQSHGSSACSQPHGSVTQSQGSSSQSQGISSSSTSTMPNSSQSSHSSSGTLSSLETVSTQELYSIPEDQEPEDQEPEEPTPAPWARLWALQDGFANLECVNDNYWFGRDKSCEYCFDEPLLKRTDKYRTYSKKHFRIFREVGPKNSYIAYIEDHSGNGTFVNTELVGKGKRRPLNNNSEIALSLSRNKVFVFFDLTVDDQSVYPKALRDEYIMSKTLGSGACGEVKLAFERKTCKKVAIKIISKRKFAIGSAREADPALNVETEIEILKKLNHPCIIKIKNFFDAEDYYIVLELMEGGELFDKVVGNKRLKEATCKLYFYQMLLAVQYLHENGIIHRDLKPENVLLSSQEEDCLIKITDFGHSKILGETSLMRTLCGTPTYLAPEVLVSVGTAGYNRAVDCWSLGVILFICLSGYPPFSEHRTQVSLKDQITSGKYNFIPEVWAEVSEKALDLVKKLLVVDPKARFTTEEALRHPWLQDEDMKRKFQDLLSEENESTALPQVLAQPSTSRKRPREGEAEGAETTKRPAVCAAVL
# [9] = biological target: Serine/threonine-protein kinase Chk2 (Homo sapiens) (UniProt O96017); details: at 1 µM
# [10] = biological target: Death-associated protein kinase 1 (Homo sapiens) (UniProt P53355); details: at 0.1 µM;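 further: reported figure is the mean inhibition of DAPK1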
# Sequence of Death-associated protein kinase 1 (Homo sapiens) (P53355 whole entry, looked up): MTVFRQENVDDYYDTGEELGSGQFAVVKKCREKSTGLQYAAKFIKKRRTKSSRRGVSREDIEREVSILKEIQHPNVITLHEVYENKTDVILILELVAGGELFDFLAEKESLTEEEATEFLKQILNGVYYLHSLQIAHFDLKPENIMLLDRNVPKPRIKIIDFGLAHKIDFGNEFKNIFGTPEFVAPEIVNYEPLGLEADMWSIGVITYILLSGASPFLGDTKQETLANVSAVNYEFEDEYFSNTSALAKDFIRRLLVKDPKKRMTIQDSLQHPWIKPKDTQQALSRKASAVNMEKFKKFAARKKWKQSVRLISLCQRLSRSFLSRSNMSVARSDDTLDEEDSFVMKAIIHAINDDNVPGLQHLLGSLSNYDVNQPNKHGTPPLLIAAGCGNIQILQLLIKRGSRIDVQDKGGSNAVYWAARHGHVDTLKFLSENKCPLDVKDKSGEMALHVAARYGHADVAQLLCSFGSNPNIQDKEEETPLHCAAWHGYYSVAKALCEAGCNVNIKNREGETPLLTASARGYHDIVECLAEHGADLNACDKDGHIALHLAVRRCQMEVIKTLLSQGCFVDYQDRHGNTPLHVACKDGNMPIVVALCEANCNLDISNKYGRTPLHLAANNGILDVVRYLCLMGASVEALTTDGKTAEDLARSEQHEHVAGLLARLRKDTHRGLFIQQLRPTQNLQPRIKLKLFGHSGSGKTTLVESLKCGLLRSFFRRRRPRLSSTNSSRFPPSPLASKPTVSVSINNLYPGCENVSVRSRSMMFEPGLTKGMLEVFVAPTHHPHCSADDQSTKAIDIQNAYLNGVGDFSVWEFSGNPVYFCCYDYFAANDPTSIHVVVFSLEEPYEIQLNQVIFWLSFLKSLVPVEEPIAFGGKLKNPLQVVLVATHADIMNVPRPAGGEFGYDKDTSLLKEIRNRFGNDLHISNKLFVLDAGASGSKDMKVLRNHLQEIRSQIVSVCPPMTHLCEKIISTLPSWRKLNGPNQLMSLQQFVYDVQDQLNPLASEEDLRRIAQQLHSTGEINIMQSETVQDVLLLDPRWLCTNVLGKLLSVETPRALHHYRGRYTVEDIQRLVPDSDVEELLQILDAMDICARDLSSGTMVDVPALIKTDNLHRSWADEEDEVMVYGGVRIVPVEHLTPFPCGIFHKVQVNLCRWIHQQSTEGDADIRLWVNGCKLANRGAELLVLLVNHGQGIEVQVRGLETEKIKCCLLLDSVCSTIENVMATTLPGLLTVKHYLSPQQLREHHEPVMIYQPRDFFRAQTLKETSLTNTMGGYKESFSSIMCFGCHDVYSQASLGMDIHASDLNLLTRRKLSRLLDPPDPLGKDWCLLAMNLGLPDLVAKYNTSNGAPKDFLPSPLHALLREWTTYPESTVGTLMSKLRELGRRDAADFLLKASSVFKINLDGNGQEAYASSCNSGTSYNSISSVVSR
# Sequence of Calcium/calmodulin-dependent protein kinase type II subunit delta (Homo sapiens) (Q13557 whole entry): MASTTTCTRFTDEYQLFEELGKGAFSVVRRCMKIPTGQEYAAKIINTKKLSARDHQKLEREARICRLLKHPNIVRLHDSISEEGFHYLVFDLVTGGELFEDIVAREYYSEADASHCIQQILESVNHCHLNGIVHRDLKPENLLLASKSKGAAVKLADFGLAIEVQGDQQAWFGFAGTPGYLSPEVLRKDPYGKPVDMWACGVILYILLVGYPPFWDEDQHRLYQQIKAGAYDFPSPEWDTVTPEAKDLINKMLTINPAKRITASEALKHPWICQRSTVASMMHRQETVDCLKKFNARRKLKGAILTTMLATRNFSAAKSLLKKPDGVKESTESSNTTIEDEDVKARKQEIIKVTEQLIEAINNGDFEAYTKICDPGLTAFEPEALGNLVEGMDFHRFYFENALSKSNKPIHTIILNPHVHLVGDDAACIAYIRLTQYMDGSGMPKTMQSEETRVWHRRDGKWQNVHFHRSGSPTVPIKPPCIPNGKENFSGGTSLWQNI
# Sequence of Calcium/calmodulin-dependent protein kinase type II subunit alpha (Homo sapiens) (Q9UQM7 whole entry): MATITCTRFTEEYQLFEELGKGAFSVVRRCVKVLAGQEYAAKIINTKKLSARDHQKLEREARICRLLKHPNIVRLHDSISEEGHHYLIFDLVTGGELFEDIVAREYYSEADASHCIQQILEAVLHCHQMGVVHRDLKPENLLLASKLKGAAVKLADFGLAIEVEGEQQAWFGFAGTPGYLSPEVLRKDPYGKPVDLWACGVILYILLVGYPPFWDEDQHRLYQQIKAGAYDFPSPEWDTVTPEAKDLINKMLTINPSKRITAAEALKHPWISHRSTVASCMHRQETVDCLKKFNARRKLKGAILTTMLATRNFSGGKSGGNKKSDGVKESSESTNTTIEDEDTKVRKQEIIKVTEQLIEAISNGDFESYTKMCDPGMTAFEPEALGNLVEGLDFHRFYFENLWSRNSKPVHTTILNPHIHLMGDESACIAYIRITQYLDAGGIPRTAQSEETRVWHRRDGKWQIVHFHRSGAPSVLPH
Compound,inhibition [1] [%],inhibition [2] [%],inhibition [3] [%],inhibition [4] [%],inhibition [5] [%],inhibition [6] [%],inhibition [7] [%],inhibition [8] [%],inhibition [9] [%],inhibition [10] [%]
Cc1ccc(C(=O)NC2CC2)cc1-c1ccc2[nH]ncc2c1,-2.98,-2.96,1.9,-2.05,-2.16,-1.76,-4.22,-4.46,-3.82,-2.57
C[C@@H](Oc1cc(-n2cnc3ccc(OCC4CCN(C)CC4)cc32)sc1C(N)=O)c1ccccc1C(F)(F)F,14.2,6.59,49.9,-0.36,1.74,-1.68,0.33,-2,-1.44,-1.34
NS(=O)(=O)c1ccc(Nc2cc(-c3cccc(O)c3)n[nH]2)cc1,5.49,5.13,6.02,0.32,-1.03,5.99,8.68,3.04,6.54,7.24
CC(C)c1ccc(Nc2nccc(-c3cnn4ncccc34)n2)cc1,4.19,2.72,8.29,1.15,2.83,-1.58,-2.41,1.57,3.38,-1.79
COc1cccc(-n2ncc3c(N/N=C/c4ccc(S(C)(=O)=O)cc4)ncnc32)c1,1.01,1.8,4.11,2.57,0.23,0.1,-1.03,-0.14,0.05,-1.65
CN(c1ccc(NC(=O)Nc2ccc(OC(F)(F)F)cc2)cc1)c1ccnc(Nc2cccc(S(N)(=O)=O)c2)n1,-1.5,1.07,0.14,-0.96,0.59,1.72,-0.01,5.43,25.9,3.79
Cc1cc(-c2ccccn2)cc(C)c1/C=C/c1cncc(-c2nn[nH]n2)c1,1.59,2.75,5,-1.17,-1.4,4.62,4.81,2.62,4.43,6.16
NS(=O)(=O)c1cccc(-c2cc3ccncc3cc2OCc2ccccc2)c1,4.81,4.83,5.07,0.13,-0.46,5.29,6.26,3.17,5.38,6.37
O=C1Nc2ccccc2/C1=C/Nc1ccc2[nH]c(=O)[nH]c2c1,6.6,4.2,14.1,-1.23,-1.4,0.84,15.7,5.95,23.3,1.92
Cc1ccc(NC(=O)CC2CC2)cc1-c1ccc(C(=O)NCC2CC2)cc1,2.95,2.84,3.34,-0.3,-0.84,7.49,10.9,6.96,7.62,11.5
Cc1ccc(Nc2ccnc(Nc3cccc(C(N)=O)c3)n2)cc1O,3.19,2.94,5.54,-0.64,-0.14,1,2.08,2.56,12.8,1.62
Cc1ccc(O)cc1Nc1ccnc2ccc(S(C)(=O)=O)cc12,6.06,3.19,3.36,-1.1,-1.84,8.75,9.21,8.1,15.1,12.2
C[C@@H](Oc1cc(-n2cnc3ccc(OC[C@@H](O)CO)cc32)sc1C(N)=O)c1ccccc1Cl,2.24,-0.89,7.31,1.25,1.44,0.04,-1.83,-1.68,-1.71,-1.62
CN(C)CCCn1c(-c2nonc2N)nc2cnccc21,3.18,3.33,4.12,-0.84,15.5,5.63,4.94,2.39,3.79,4.9
CCS(=O)(=O)c1ccc(OC)c(Nc2ncc(-c3cccc(OC)c3)o2)c1,6.74,1.91,9.35,-0.13,1.2,1.44,3.19,1.56,2.17,2.65
N#Cc1c(NC(=O)c2ccccc2F)sc2c1CCCC2,-0.29,-2.56,1.91,0.87,1.11,-0.69,-3.66,-0.83,-2.63,-1.42
ON=C1CCc2cc(-c3nc(C4CCNCC4)[nH]c3-c3ccncc3)ccc21,3.5,16.1,2.8,1.25,1.79,0.67,1.05,0.01,0.8,0.46

Compound,inhibition [1] [%],inhibition [2] [%],inhibition [3] [%],inhibition [4] [%],inhibition [5] [%],inhibition [6] [%],inhibition [7] [%],inhibition [8] [%],inhibition [9] [%],inhibition [10] [%]
CS(=O)(=O)CCNCc1nc(-c2ccc3ncnc(Nc4ccc(OCc5cccc(C(F)(F)F)c5)cc4)c3c2)cs1,2.45,2.93,3.53,0.68,1.44,1.74,5.07,1.74,5.27,3.32
NS(=O)(=O)c1ccc(N/N=C2\C(=O)Nc3ccc(Cl)cc32)cc1,4.05,2.98,4.81,-0.73,-3.41,-3.35,-2.04,-2.37,0.53,-4
COc1cc2ncnc(Nc3ccc(C)c(O)c3)c2cc1OC,2.74,2.6,3.68,-1.73,-3.77,4.63,4,5.03,25.5,6.4
Oc1cccc(-c2nc(-c3ccccc3)[nH]c2-c2ccncc2)c1,3.17,3.67,3.45,2.26,0.29,7.47,6.28,0.91,1.68,5.76
CN1CCN(C(=O)c2ccc(NC(=O)Nc3ccc(N(C)c4ccnc(Nc5ccc(CS(C)(=O)=O)cc5)n4)cc3)cc2)CC1,3.13,1.38,3.39,1.22,1.48,1.47,2.64,5.54,39.4,2.86
COc1cc2ncnc(Nc3ccc4c(cnn4Cc4ccccc4)c3)c2cc1OC,0.24,1.57,4.24,-0.17,0.05,8.66,14.1,10.7,35.9,9.32
Nc1nccc(-c2c(-c3ccc(F)cc3)nn3cc(C(F)(F)F)ccc23)n1,-1.99,0.49,-0.48,-0.17,-1,-1.52,-2.44,0.02,-0.27,2.24
CN(C)C(=O)O[C@H]1CN[C@H](C#Cc2cc3ncnc(Nc4ccc(OCc5cccc(F)c5)c(Cl)c4)c3s2)C1,1.77,2.42,2.41,1.15,0.23,0.86,2.73,1.56,3.31,1.79
NS(=O)(=O)c1ccc(-c2cc3ccncc3cc2OCc2ccccc2)cc1,2.94,2.4,4.59,-1.16,2.15,0.26,0.12,2.85,4.7,1.1
O=S(=O)(CCOCc1ccc(-c2ccc3ncnc(Nc4ccc(OCc5cccc(F)c5)c(Cl)c4)c3c2)o1)c1ccccc1,-0.9,0.42,1.29,-1.19,-1.67,3.34,2.55,1.33,3.09,1.67
CCCN1CCCC(c2ccc(Nc3nc(Nc4cc(F)ccc4C(N)=O)c4cc[nH]c4n3)c(OC)c2)C1 (stereo not given),44.9,26.9,72.8,7.83,36.1,-4.38,8.07,48.9,79.1,3.54
c1ccc(Cc2nc3ccc(Nc4ncnc5ccccc45)cc3[nH]2)cc1,2,1.68,2.41,-2.03,-1.81,2.86,9.39,1.71,5.02,3.43
CCn1c(-c2nonc2N)nc2ccc(F)cc21,3.68,3.98,3.55,-2.59,-2.75,3.58,8.57,3.29,4.58,8.42
COC(=O)c1cncc(/C=C/c2c(C)cc(O)cc2C)c1,3.06,1.37,3,-2.74,-4.13,3.13,3.49,2.38,4.27,4.88
Cc1ccc2c(c1)/C(=N/Nc1ccc(S(N)(=O)=O)cc1)C(=O)N2,2.25,1.2,3.28,1.05,2.05,0.25,3.5,0.04,0.67,0.46
Cc1cc(O)cc(C)c1/C=C/c1cncc(C(=O)N(C)C)c1,3.57,3.56,4.04,2.13,0.97,5.84,2.96,-0.15,0.11,3.93
COc1cccc(-n2nc(C)c3c(N/N=C(\C)c4ccncc4)ncnc32)c1,-0.32,0.75,1.55,-0.54,0.81,0.24,0.57,0.02,0.48,0.32
